Compounds with a hit are over-represented: about 2.9% of the library has one in this group of screens.
EPAC1 ag val = Validation qHTS for agonist of cAMP-regulated guanine nucleotide exchange factor 3 (EPAC1); Rap guanine nucleotide exchange factor 3 (Homo sapiens), O95398; EPAC1 Rap1b BODIPY-GDP exchange, fluorescence; Potency, µM, actives largely listed as activators; 1% of 16,000 active; AID 1645883, 2021; note: nearly all actives have a fitted effect of over 70% in size
EPAC2 ant val = Validation qHTS for antagonist of cAMP-regulated guanine nucleotide exchange factor 4 (EPAC2); Rap guanine nucleotide exchange factor 4 (Homo sapiens), Q8WZA2; 1.7% of 16,000 active; EPAC2 Rap1B BODIPY-GDP exchange, fluorescence; Potency, µM (top dose mostly 112 µM), most hits filed as inhibitors; note: nearly all actives have a fitted effect of over 40% in size
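Fluorescent exchange read-out: 100 nM EPAC2 with 250 nM RAP1B–BODIPY-GDP and 50 uM GDP; BODIPY-GDP release lowers fluorescence. Read at 480/540 nm every 5 min for 30 min at room temperature; normalized to 6.5 mM cAMP.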
A number is an active result; - = inactive; ? = inconclusive; ! = not active in a repeat. Calls come from the whole dose curve; as a rule, active = well fitted curve in the direction sought with a large enough effect; inconclusive = small, poorly fitted or top-dose-only effect, or another doubt; inactive = no such curve, though single readings can be large; an effect the other way counts as inactive or inconclusive.

SMILES	EPAC1 ag val	EPAC2 ant val
CCCCCCCCCCCCCCCC[N+](C)(C)Cc1ccccc1	-	79µM
CN(Cc1ccco1)c1ncnc2ccc(-c3ccccc3Cl)cc12	?	40µM
Cc1cccc(CN2C[C@H](Sc3ccccn3)C[C@H]2C(=O)Nc2ccc3sc(C)nc3c2)c1	-	-
COc1ccc(C(=O)N2CCC[C@@]3(CCN(Cc4cc(C(F)(F)F)cc(C(F)(F)F)c4)C3)C2)cc1	-	14µM
C[C@]12CC[C@@H]3c4ccc(O)cc4CC[C@H]3[C@@H]1CC[C@@H]2OP(=O)(O)O	-	-
CCC(=O)c1ccc(O)cc1	-	-
CC1(C)CCC2=C(O1)c1ccccc1C(=O)C2=O	-	28µM!
C/C(=C(\CCOC(=O)c1ccccc1)SS/C(CCOC(=O)c1ccccc1)=C(/C)N(C=O)Cc1cnc(C)nc1N)N(C=O)Cc1cnc(C)nc1N	-	-
Cc1nc2cnc(N(C)C)nc2n(Cc2cccs2)c1=O	-	-
O=c1c(-c2ccccc2)nc2cnc(Nc3ccccc3)nc2n1Cc1cccs1	112µM	-
COC(=O)[C@@H]1CCCN1Cc1ccc2c(c1)CN(Cc1cccn1-c1ccc(Cl)cn1)CCO2	-	-
COc1ccc(-c2nc3cc(C)ccc3cc2CN(C(=O)c2ccc(C)s2)C2CC2)cc1OC	-	?
CO[C@H]1[C@H](NC(=O)c2ccsc2)c2ccccc2C12CCN(Cc1cc(Cl)ccc1O)CC2	-	-
CCC(=O)OC1CCC2C3CCc4cc(O)ccc4C3CC[C@]12C (stereo not given in full)	-	40µM
CC1=C(/C=C/C(C)=C/C=C/C(C)=C/C=C/C=C(C)/C=C/C=C(C)/C=C/C2=C(C)C[C@@H](O)CC2(C)C)C(C)(C)C[C@H](O)C1	-	-
COc1ccc(C(=O)N2CCC3(CCN(Cc4cc(C(F)(F)F)cc(C(F)(F)F)c4)CC3)CC2)cc1	-	28µM
O=C(Nc1cc(C(=O)Nc2ccc(S(=O)(=O)O)cc2S(=O)(=O)O)cc(C(=O)Nc2ccc(S(=O)(=O)O)cc2S(=O)(=O)O)c1)Nc1cc(C(=O)Nc2ccc(S(=O)(=O)O)cc2S(=O)(=O)O)cc(C(=O)Nc2ccc(S(=O)(=O)O)cc2S(=O)(=O)O)c1	?	-
S=C(S)O[C@@H]1C[C@@H]2C[C@H]1[C@@H]1CCC[C@H]21	-	50µM
COc1ccc(CNC(=O)C[C@H]2C(=O)N(Cc3ccc(OC)cc3)C[C@@H]2Cc2ccccc2)cc1	-	?
COCCn1c(=O)c(-c2ccccc2)nc2cnc(Nc3ccccc3)nc21	-	-
CC(=O)c1ccccc1C(=O)NCC1Cc2cccc(-c3cccnc3)c2O1 (stereo not given)	-	-
COc1cc(OC)c(/C=C/c2ccc3ccccc3n2)c(OC)c1	?	-
COc1ccc(C(=O)NCC2Cc3cc(C)cc(-c4nc5ccccc5s4)c3O2)c(OC)c1OC (stereo not given)	-	?
C[C@@H]1[C@H](O)[C@@H](C)/C=C/C=C\C=C\C=C\C=C\C=C\C=C\[C@H](O[C@@H]2O[C@H](C)[C@@H](O)[C@H](N)[C@@H]2O)C[C@@H]2O[C@](O)(C[C@@H](O)C[C@@H](O)[C@H](O)CC[C@@H](O)C[C@@H](O)CC(=O)O[C@H]1C)C[C@H](O)[C@H]2C(=O)O (stereo in doubt)	-	-
Cc1cc(C)n2nc(C(=O)NCC3Cc4cccc(-c5ccc(S(C)(=O)=O)cc5)c4O3)cc2n1 (stereo not given)	-	-
SMILES	EPAC1 ag val	EPAC2 ant val
CCOC(=O)N1CCN(Cc2ccc3c(c2)CN(C(=O)c2ccc(C#CC(C)(C)O)o2)CCO3)CC1	-	?
C=C1C[C@@]23C[C@@]1(O)CCC2[C@@]12C=CC(O)[C@](C)(C(=O)O1)C2C3C(=O)O (stereo not given in full)	?	-
O=c1c(CCc2ccccc2)nc2cnc(N3CCOCC3)nc2n1Cc1cccs1	-	-
CC(C)(C=O)Cc1cc(C(C)(C)C)c(O)c(C(C)(C)C)c1	-	?
O=C(NCC1Cc2cccc(-c3cccnc3)c2O1)c1cc(-c2ccccc2)n[nH]1 (stereo not given)	-	-
CN(C)c1ncc2nc(-c3cc(F)cc(F)c3)c(=O)n(Cc3cccs3)c2n1	112µM	-
COc1ccc(CNc2ccnc(-c3ccc4c(c3)OCO4)n2)c(OC)c1	-	-
CCCCC[C@H]1CN(Cc2ccccc2)C(=O)[C@@H]1CC(=O)NCc1ccc(OC)cc1	-	22µM
CCOc1ccc(CN2CCOc3ccc(C(O)c4cccnc4)cc3C2)cc1 (stereo not given)	-	-
C[C@@H]1NC(=O)[C@@H](N)CNC(=O)[C@H](C2CCNC(N)=N2)NC(=O)/C(=C/NC(N)=O)NC(=O)[C@H](CNC(=O)C[C@@H](N)CCCN)NC1=O (stereo not given in full)	-	-
COc1ccc(-n2ccc(-c3sc(NCc4cc(OC)c5c(c4)OCO5)nc3C)n2)cc1	-	?
COCCn1c(=O)cnc2cnc(Oc3cccc(Cl)c3)nc21	-	-
c1ccc(-c2ccc(C(c3ccccc3)n3ccnc3)cc2)cc1 (stereo not given)	?	50µM
COc1ccc(CNc2ncncc2-c2cccnc2)c(OC)c1	-	-
CC(C)c1c(C(=O)N2CCN(CCO)CC2)cnn1-c1nccc(-c2cccs2)n1	-	-
COc1ccccc1-c1ccc(C(=O)NCCN2CCOCC2)c(N2CCN(c3ccccc3F)CC2)n1	-	-
O=C(O)C1=CC(=C(c2ccc(O)c(C(=O)O)c2)c2ccc(O)c(C(=O)O)c2)C=CC1=O	?	40µM!
